The source of these data is PubChem BioAssay.

Records with an inconclusive call do not appear. For part of these data: Results with a measured potency or affinity are listed apart. Active and inactive are the calls of the source. Unless noted, no rule for the calls is given here.

A short description of experiment [1]: compounds altering circadian rhythm period length – cell-based, LOPAC library, luminescence reporter (AID 2774).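 Also: values are relative to mean of DMSO wells on each plate.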 The conditions noted are these: circadian reporter cells, at 7 µM, actives lie on both sides.
The subject of experiment [2] is Hepatitis C virus NS3 helicase. The experiment can be described thus: blockers of NS3h binding to ssDNA – biochemical, fluorescence polarization, LOPAC1280 library, primary screen (AID 687035; in the data active = inhibition above about 37%). The following applies: Purified HCV NS3 helicase, Cy5-dT15 ssDNA binding fluorescence polarization; stronger effect = higher value; concentration not given here.
Experiment [3] is described as follows: compounds altering Cy5-DNA-NS3h complex signal – biochemical, LOPAC1280, artefact control for HCV NS3 helicase inhibitor project (AID 687037). The following applies: Cy5-DNA-NS3h complex fluorescence interference counterscreen.
Experiment [4] in a line: blockers of cellular phospholipid synthesis – cell-based, LOPAC library, screen 4, primary screen (AID 1347384). The conditions noted are these: animal cells, phospholipid biosynthesis inhibition screen; at 10 µM.
A short description of experiment [5]: viability loss in pontine glioma line – cell-based, SU-DIPG-XIII, MIPE4.0, CellTiter-Glo, qHTS, dose response (AID 1347061; cut-off not given, nearly all actives have AC50 up to about 37 µM;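 also: cells exposed to compound for 48 hours before readout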). The following applies: CellTiter-Glo ATP luminescence.
The nature of experiment [6]: viability loss in pontine glioma line – cell-based, SU-DIPG-XVII, MIPE5.0, CellTiter-Glo, qHTS, dose response (AID 1347060; cut-off not given, nearly all actives have AC50 up to about 26 µM;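 also: cells exposed to compound for 48 hours before viability readout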). The following applies: CellTiter-Glo ATP luminescence.
Experiment [7] is described as follows: compounds altering HSF1 focus formation in cells – imaging, Selleck Cancer Library (AID 1347162; in the data active = plate-normalised HSF1 focus index below about 0.46). The following applies: human cells, HSF1 nuclear foci imaging, at 10 µM; SSMD: measured here: HSF1 foci SSMD mean; cell count: measured here: cell number; plate-normalised HSF1 focus index: stronger effect = lower value.
Experiment [8] in a line: blockers of polyQ-driven CASP3 activation – cell-based (AID 1583). The conditions noted are these: polyglutamine-induced caspase-3 activation, cell assay; stronger effect = higher value;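 tested at 10 µM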.
Experiment [9] in a line: yeast 75Q aggregation reduction – 75Q-TubU reporter (AID 1593). The conditions noted are these: Yeast 75Q polyglutamine aggregation reporter.
Experiment [10] in a line: restoration of touch response, mutant HTT neurons – whole organism, C. elegans mechanosensory neurons, N-terminal huntingtin (AID 1599). The following applies: C. elegans polyQ-huntingtin mechanosensory neurons, stronger effect = higher value.
Experiment [11] in a line: blockers of cytochrome c efflux from mitochondria – biochemical, purified mitochondria (AID 1603).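 Also: mouse liver mitochondria challenged with calcium chloride; signal normalized to the plate average as 100%.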 The conditions noted are these: stronger effect = lower value.
Experiment [12] in a line: polyglutamine aggregate formation blockers (AID 1604). The conditions noted are these: polyglutamine-induced protein aggregation inhibition assay; stronger effect = higher value; tested at 2.5 µM.
Experiment [13] can be described thus: glutamate transport activators, MN-1 cells, MN-1 cell line (AID 1612).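 Also: tested at 1 µM final; 0% = mean of DMSO vehicle wells on each plate; positive means more glutamate uptake than control and negative means less.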 The conditions noted are these: MN-1 motor neuron cells, stronger effect = higher value.
The nature of experiment [14]: 75Q-TubH aggregate inhibition, S. cerevisiae, yeast (AID 1616). The conditions noted are these: S. cerevisiae 75Q-TubH polyglutamine aggregation suppression; stronger effect = higher value.
Experiment [15] can be described thus: GFP-Q80 aggregate reduction, neuronal-like cells, cell-based, NGF-treated PC12, GFPQ80 (AID 1614).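 Also: lower means fewer inclusions and 0 means no inclusions at all.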 The following applies: PC12 NGF-treated GFP-polyQ80 inclusion reduction.

With `CNCCCC1c2ccccc2C=Cc2ccccc21`, the period change in experiment [1] is -0.13 h (inactive). For the same molecule, in experiment [2], the inhibition is -3% (inactive). Moreover, the fluorescence ratio (interference) in experiment [3] is 0.9 (inactive). In addition, the molecule was classed as inactive in experiment [4].

For the molecule `CCCN(CCC)CCc1cccc2c1CC(=O)N2`, in [1], the period change is 0.155 h (inactive). In experiment [2], the inhibition was -3% (inactive). Further, the fluorescence ratio (interference) in experiment [3] was 1 (inactive). In addition, the outcome in experiment [4] was inactive.

Take `CCN(C)C(=O)Oc1cccc([C@H](C)N(C)C)c1`: the outcome in [5] was inactive.

Regarding `CCN(CC)C(=O)c1ccc(O)c(OC)c1`, the period change in experiment [1] was -1.55 h (active). Further, the inhibition in experiment [2] was 0% (inactive). Also, the fluorescence ratio (interference) in experiment [3] is 1 (inactive). Besides, the outcome in experiment [4] was inactive.

Take `COc1cccc2c1C(=O)c1c(O)c3c(c(O)c1C2=O)C[C@@](O)(C(C)=O)C[C@@H]3O[C@H]1C[C@H](N)[C@H](O)[C@H](C)O1`: the AC50 in experiment [6] was 118 nM (active). In experiment [7], the SSMD is -15.6, the cell count was found to be 7130 and the plate-normalised HSF1 focus index was 0.198 (active).

With `CC(C)(Oc1ccc(C2CC2(Cl)Cl)cc1)C(=O)O` (configuration not stated), the period change in [1] was 0.045 h (inactive). The inhibition in experiment [2] is -1% (inactive). In experiment [3], the fluorescence ratio (interference) is 1 (inactive). Further, the molecule was called inactive in experiment [5] and in [4].

With `O=C1Cc2cc(CCN3CCN(c4nsc5ccccc45)CC3)c(Cl)cc2N1`, the inhibition in experiment [2] is 2% (inactive). Besides, the fluorescence ratio (interference) in [3] was 1 (inactive). For the same molecule, the result in [4] was inactive.

For the molecule `CN1CCN(c2c(F)cc3c(=O)c(C(=O)O)cn(CCF)c3c2F)CC1`, in experiment [5], the result was inactive.

In the case of `CN(C(=O)CN(CCO)CC(=O)N(C)C(C)(C)Cc1ccccc1)C(C)(C)Cc1ccccc1`, the inhibition in [8] is -62.8%. This molecule also yielded a score in experiment [9] of 1.1. In experiment [10], this molecule came in with a rescue above control of 0. In addition, in experiment [11], the cytochrome c release ratio worked out at 5.27. The molecule also registered an inhibition of aggregation in [12] of 66.7%. The glutamate uptake change in experiment [13] was -0.7%. Further, the aggregation suppression score in experiment [14] came to 1.14.

For `C[C@@H](O)[C@H]1C(=O)N2C(C(=O)O)=C(SCCN=CN)C[C@H]12`, the inhibition in experiment [2] is -1% (inactive). Also, the fluorescence ratio (interference) in experiment [3] was 1 (inactive). In addition, the call in experiment [4] was inactive.

`N=C(N)N1CCc2ccccc2C1`: the result in experiment [4] was inactive.

As to `CNCCc1ccccn1`, in [8], the inhibition is 24.5%. In addition, in [9], the score came to 1.2. The same molecule had a rescue above control in experiment [10] of -9.72. In addition, in experiment [11], the cytochrome c release ratio is 0.91. This molecule also had an inhibition of aggregation in [12] of 75.9%. Also, the glutamate uptake change in experiment [13] is -5.29%. The inclusion score in [15] was found to be 2. The molecule also came in with an aggregation suppression score in experiment [14] of 1.84.

Consider `O=C(O)CN(CCN(CC(=O)O)CC(=O)O)CCN(CC(=O)O)CC(=O)O`, for which the period change in experiment [1] was 0.145 h (inactive). In [2], the inhibition was -2% (inactive). The fluorescence ratio (interference) in [3] was 1 (inactive). Also, the result in experiment [4] was inactive.

For `CC(=O)N[C@@H](CC(C)C)C(=O)O`, the inhibition in experiment [8] turned out to be 23.7%. Moreover, in experiment [9], the score was found to be 0.82. The molecule further yielded a rescue above control in [10] of 14.2. In experiment [11], the cytochrome c release ratio worked out at 1.03. Besides, the inhibition of aggregation in experiment [12] turned out to be 74.7%. In addition, the glutamate uptake change in [13] is 2.89%. This molecule gave an inclusion score in experiment [15] of 2. This molecule also had an aggregation suppression score in experiment [14] of 0.909.

As for `CN(C)CC/C=C1\c2ccccc2Sc2ccc(Cl)cc21`, the inhibition in experiment [8] was found to be 3.29%. The score in experiment [9] is 0.95. In addition, in experiment [10], the rescue above control is 0. Moreover, the cytochrome c release ratio in [11] is 1.06. In experiment [12], this molecule showed an inhibition of aggregation of 59.1%. Also, the glutamate uptake change in experiment [13] was 14.9%. Further, the aggregation suppression score in [14] was determined as 0.956.

With `Cc1c(N)c(=O)n(-c2ccccc2)n1C`, the inhibition in experiment [8] is 13.4%. In experiment [9], this molecule registered a score of 1.65. The rescue above control in [10] is -0.44. The cytochrome c release ratio in experiment [11] was determined as 0.9. In [12], this molecule showed an inhibition of aggregation of 81.5%. Further, the glutamate uptake change in experiment [13] was -10.8%. Besides, in experiment [15], the inclusion score was determined as 1. In [14], the aggregation suppression score turned out to be 1.31.
